Records with an inconclusive call do not appear. The source made the active and inactive calls. Unless noted, calls come from the whole dose curve; as a rule, active = well fitted curve in the direction sought with a large enough effect in the repeat runs; inconclusive = weak or mixed curves; inactive = no such curve, though single readings can be large; an effect the other way counts as inactive or inconclusive.
What was measured:
[1] = A CellTox Green Cytotoxicity Assay to monitor cytotoxicity in HepG2 cells - 0 hour (AID 1224882); note: nearly all actives have a fitted effect of over 35% in size; note: potency is the fitted concentration of half-maximal effect
Summary of the method: (§1)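 Measurements at 0, 8, 16, 24, 32 and 40 h of treatment captured CellTox Green fluorescence in HepG2 cells that had been co-plated with reagent and preincubated 5 h at 37 C/5% CO2.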

[2] = A CellTox Green Cytotoxicity Assay to monitor cytotoxicity in HepG2 cells - 32 hour (AID 1224883); note: nearly all actives have a fitted effect of over 50% in size; note: potency is the fitted concentration of half-maximal effect
Summary of the method: as §1

[3] = A CellTox Green Cytotoxicity Assay to monitor cytotoxicity in HEK293 cells - 8 hour (AID 1224884); note: nearly all actives have a fitted effect of over 35% in size
Summary of the method: (§2)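 Tox21 screen in HEK293: membrane-impermeant cyanine dye fluoresces on binding dead-cell DNA; compound pinned 5 h post-seeding, plates held at 37 C, signal read repeatedly through 40 h.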

[4] = qHTS RealTime-Glo MT Cell Viability Assay in HepG2 cells - 16 hour (AID 1224885); note: nearly all actives have a fitted effect of over 50% in size
Summary of the method: (§3)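 HepG2 cells were seeded at 600 cells/well together with NanoLuc luciferase and a cell-permeant prosubstrate, preincubated 5 h at 37 C/5% CO2, then pin-dosed with compounds in DMSO. Nonlytic luminescence from viable cells was read at each time point.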

[5] = qHTS RealTime-Glo MT Cell Viability Assay in HEK293 cells - 8 hour (AID 1224887); note: top concentration of the series differs between compounds; nearly all actives have a fitted effect of over 50% in size
Summary of the method: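 HEK293 + NanoLuc + prosubstrate, 600 cells/well; 5 h, 37 C/5% CO2; compound 23 nL in DMSO by pintool; 37 C; luminescence read at 0, 8, 16, 24, 32 and 40 h time points.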

[6] = A CellTox Green Cytotoxicity Assay to monitor cytotoxicity in HEK293 cells - 16 hour (AID 1224888); note: nearly all actives have a fitted effect of over 35% in size
Summary of the method: as §2

[7] = qHTS RealTime-Glo MT Cell Viability Assay in HepG2 cells - 0 hour (AID 1224889); note: nearly all actives have a fitted effect of over 50% in size
Summary of the method: as §3

[8] = A CellTox Green Cytotoxicity Assay to monitor cytotoxicity in HepG2 cells - 8 hour (AID 1224890); note: nearly all actives have a fitted effect of over 45% in size
Summary of the method: as §1

[9] = qHTS assay to identify small molecule antagonists of the estrogen receptor alpha (ER-alpha) signaling pathway using the BG1 cell line in the presence of 0.1 nM 17-beta-estradiol - cell viability counter screen (AID 1259241); note: nearly all actives have a fitted effect of over 40% in size
Summary of the method: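 CellTiter-Fluor read (30 min, 37C) on ER-alpha/ERE-luc VM7Luc4E2 cells; 22 hr compound treatment; agonist 0.1 nM E2 final; same-well multiplex.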

[10] = qHTS assay to identify small molecule antagonists of the androgen receptor (AR) signaling pathway using the MDA cell line in the presence of 0.5 nM R1881 - cell viability counter screen (AID 1259242); note: nearly all actives have a fitted effect of over 45% in size
Summary of the method: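 Concentration-response screen of compounds for toxicity in MDA-kb2 reporter cells: 16 hr at 37C with 0.5 nM R1881, endpoint live-cell protease fluorescence measured in the reporter wells.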

[11] = qHTS assay to identify small molecule phospholipidosis (PLD) inducers (AID 1259344; active = well fitted curve in the direction sought with a large enough effect; an effect the other way counts as inactive or inconclusive)
Summary of the method: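 After 4 h attachment on collagen I, HepG2 cells were dosed with compound alongside LipidTOX Red, kept 24 h at 37 C, fixed, and imaged for lamellar phospholipid pits.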

[12] = qHTS assay to identify small molecule HDAC inhibitors (AID 1259364);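 note: wild-type HCT-116 cells with endogenous class I/II HDAC activity; top concentration of the series differs between compounds; nearly all actives have a fitted effect of over 45% in size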
Summary of the method: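 Screening used wild-type human colon HCT-116 cells incubated overnight, dosed with compounds for 2 hours, and assayed with a homogeneous luminogenic HDAC I/II reagent for 30 minutes at room temperature.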

[13] = qHTS assay to identify small molecule HDAC inhibitors - cell viability counter screen (AID 1259365)
Summary of the method: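 To flag cytotoxic hits, 1,500 wild-type HCT-116 cells per well, plated the day before, receive test compounds for 2hr at 37 C before CellTiter-Glo reagent and a luminescence read.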

[14] = qHTS assay to identify small molecule agonists of the sonic hedgehog signaling (Shh) pathway - cell viability counter screen (AID 1259366); note: nearly all actives have a fitted effect of over 50% in size; note: potency is the fitted concentration of half-maximal effect
Summary of the method: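 Fluorescence from CellTiter-Fluor reports live cells in this counter screen. NIH/3T3-derived Gli1-Luc reporter cells receive test compounds for 24hr at 37C; reagent goes in at 23hr.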

[15] = qHTS assay to identify small molecule antagonists of the sonic hedgehog signaling (Shh) pathway - cell viability counter screen (AID 1259367); note: nearly all actives have a fitted effect of over 55% in size; note: potency is the fitted concentration of half-maximal effect
Summary of the method: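 Conditioned medium drove Shh signaling in 3T3 Gli1-Luc cells exposed to compounds at 37C and 5% CO2. Viability was determined from CellTiter-Fluor fluorescence, with reagent incubated 1 hr after 23 hr of treatment.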

[16] = qHTS assay to identify small molecule agonists of the sonic hedgehog signaling (Shh) pathway (AID 1259368; calls by dose curve;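 note: NIH/3T3-derived 3T3Gli1-Luc cells carrying a stable Gli1-driven firefly luciferase reporter; series mostly up to about 92 µM; nearly all actives have a fitted effect of over 15% in size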)
Summary of the method: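 Hedgehog pathway agonism scored by increased firefly luciferase luminescence in 3T3Gli1-Luc cells treated 24 hr at 37 C; detection used a 30 min room-temperature reagent incubation.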

[17] = A CellTox Green Cytotoxicity Assay to monitor cytotoxicity in HEK293 cells - 32 hour (AID 1224881); note: nearly all actives have a fitted effect of over 40% in size
Summary of the method: as §2

[18] = qHTS RealTime-Glo MT Cell Viability Assay in HEK293 cells - 24 hour (AID 1224886); note: nearly all actives have a fitted effect of over 50% in size; note: potency is the fitted concentration of half-maximal effect
Summary of the method: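 HEK293 cells were seeded at 600 cells/well together with NanoLuc luciferase and cell-permeant prosubstrate, preincubated 5 h at 37 C/5% CO2, then given compound in DMSO by pintool. Luminescence from viable-cell prosubstrate reduction was read repeatedly over 40 h.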

[19] = molecular target: Estrogen receptor (Homo sapiens) (UniProt P03372); experiment: qHTS assay to identify small molecule antagonists of the estrogen receptor alpha (ER-alpha) signaling pathway using the BG1 cell line in the presence of 0.1 nM 17-beta-estradiol (AID 1259244); note: nearly all actives have a fitted effect of over 50% in size; note: potency is the fitted concentration of half-maximal effect
Chain of Estrogen receptor (Homo sapiens) (P03372 whole entry, looked up): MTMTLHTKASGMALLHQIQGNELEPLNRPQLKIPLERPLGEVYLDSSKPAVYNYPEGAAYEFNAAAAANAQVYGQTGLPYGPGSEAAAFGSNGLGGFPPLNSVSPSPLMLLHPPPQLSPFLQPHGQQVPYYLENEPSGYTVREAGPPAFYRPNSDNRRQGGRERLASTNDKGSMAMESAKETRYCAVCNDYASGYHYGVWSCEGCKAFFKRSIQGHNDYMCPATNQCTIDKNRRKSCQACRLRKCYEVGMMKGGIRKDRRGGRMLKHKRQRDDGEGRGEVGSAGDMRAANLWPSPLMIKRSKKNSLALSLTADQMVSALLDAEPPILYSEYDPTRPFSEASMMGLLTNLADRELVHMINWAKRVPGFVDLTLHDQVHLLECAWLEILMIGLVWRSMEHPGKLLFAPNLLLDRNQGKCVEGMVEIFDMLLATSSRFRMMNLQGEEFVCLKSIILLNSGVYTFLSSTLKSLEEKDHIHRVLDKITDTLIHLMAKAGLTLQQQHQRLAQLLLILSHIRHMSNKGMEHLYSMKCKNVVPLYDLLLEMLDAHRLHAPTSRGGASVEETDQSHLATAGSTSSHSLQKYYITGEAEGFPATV
Summary of the method: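 Compounds were tested against 0.1 nM (final) 17beta-estradiol in VM7Luc4E2 cells, which express full-length ER-alpha and an ERE-luciferase reporter; luminescence was recorded following 22 h exposure.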

[20] = molecular target: Androgen receptor (Homo sapiens) (UniProt P10275); experiment: qHTS assay to identify small molecule antagonists of the androgen receptor (AR) signaling pathway using the MDA cell line in the presence of 0.5 nM R1881 (AID 1259243); note: nearly all actives have a fitted effect of over 50% in size
Chain of Androgen receptor (Homo sapiens) (P10275 whole entry, looked up): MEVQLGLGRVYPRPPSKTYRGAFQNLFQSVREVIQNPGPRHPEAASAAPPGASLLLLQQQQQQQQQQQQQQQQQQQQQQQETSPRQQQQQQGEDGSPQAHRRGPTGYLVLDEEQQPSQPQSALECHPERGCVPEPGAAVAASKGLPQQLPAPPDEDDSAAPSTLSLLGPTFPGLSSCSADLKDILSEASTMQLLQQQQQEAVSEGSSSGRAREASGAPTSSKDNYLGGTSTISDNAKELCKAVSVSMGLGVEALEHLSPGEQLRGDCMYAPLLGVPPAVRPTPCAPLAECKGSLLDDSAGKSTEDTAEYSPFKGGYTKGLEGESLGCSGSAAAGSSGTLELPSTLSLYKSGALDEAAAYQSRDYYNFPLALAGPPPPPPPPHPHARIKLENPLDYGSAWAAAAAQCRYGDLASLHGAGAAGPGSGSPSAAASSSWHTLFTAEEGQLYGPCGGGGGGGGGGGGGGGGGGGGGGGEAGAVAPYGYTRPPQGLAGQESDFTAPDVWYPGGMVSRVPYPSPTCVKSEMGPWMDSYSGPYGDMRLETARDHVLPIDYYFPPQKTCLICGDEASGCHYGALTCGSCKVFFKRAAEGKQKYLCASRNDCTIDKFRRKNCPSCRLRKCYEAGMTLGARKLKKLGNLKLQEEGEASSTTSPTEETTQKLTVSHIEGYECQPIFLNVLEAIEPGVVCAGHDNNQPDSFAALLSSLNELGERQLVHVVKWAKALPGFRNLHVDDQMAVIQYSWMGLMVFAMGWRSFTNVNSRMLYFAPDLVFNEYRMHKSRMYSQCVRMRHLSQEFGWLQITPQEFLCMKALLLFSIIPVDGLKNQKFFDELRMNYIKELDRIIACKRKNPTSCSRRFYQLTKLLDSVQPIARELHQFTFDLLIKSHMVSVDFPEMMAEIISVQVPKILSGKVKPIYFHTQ
Summary of the method: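 With R1881 held at 0.5 nM (final), compound effects on MMTV-luciferase expression in MDA-kb2 cells were scored by luminescence after a 16 hr, 37C incubation.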
% is set by controls: 0 for no effect and ±100 for the full control effect.

CC[N+]1(CC)CCC(=C(c2ccccc2)c2ccccc2)C1C (configuration not stated)
inactive: Potency [1] | Potency [2] | Potency [3] | Potency [4] | Potency [5] | Potency [6] | Potency [7] | Potency [8] | Potency [9] | Potency [10] | Potency [11] | Potency [12] | Potency [13] | Potency [14] | Potency [15] | outcome [16]

O=C(NCC1CN(c2ccc(N3CCOCC3=O)cc2)C(=O)O1)c1ccc(Cl)s1 (configuration not stated)
inactive: Potency [17] | Potency [3] | Potency [4] | Potency [18] | Potency [5] | Potency [6] | Potency [7] | Potency [9] | Potency [10] | Potency [13] | Potency [14] | Potency [15] | outcome [16]

C=C(C)C(=O)OCC
inactive: Potency [2] | Potency [3] | Potency [4] | Potency [18] | Potency [5] | Potency [6] | Potency [8] | Potency [9] | Potency [10] | Potency [19] | Potency [12] | Potency [13] | Potency [14] | Potency [15] | outcome [16]

Cc1oc2c(NC(=O)c3c(Cl)cccc3Cl)cccc2c1C(C)(C)O
inactive: Potency [1] | Potency [3] | Potency [5] | Potency [6] | Potency [8] | Potency [9] | Potency [12] | Potency [13] | Potency [14] | Potency [15] | outcome [16]
active: Potency [2] 49 µM | Potency [19] 13.7 µM

CCCCC/C=C\C/C=C\CCCCCCCC(=O)NC(C)c1ccccc1 (configuration not stated)
inactive: Potency [1] | Potency [3] | Potency [18] | Potency [6] | Potency [7] | Potency [8] | Potency [9] | Potency [10] | PLD induction [11] -2.94% [at 7.66 µM] | Potency [12] | Potency [13] | outcome [16]

CCCCCCCCCCCCN1CCCCCC1=O
inactive: Potency [3] | Potency [4] | Potency [6] | Potency [7] | Potency [9] | Potency [10] | Potency [12] | Potency [13] | Potency [14] | Potency [15] | outcome [16]

CO[C@@H]1[C@H](OC(=O)/C=C/C=C/C=C/C=C/C(=O)O)CC[C@]2(CO2)[C@H]1[C@@]1(C)O[C@@H]1CC=C(C)C
inactive: Potency [1] | Potency [2] | Potency [3] | Potency [5] | Potency [6] | Potency [8] | Potency [9] | Potency [10] | Potency [11] | Potency [12] | Potency [13] | Potency [14] | Potency [15] | outcome [16]

C[N+]1(C)CCC(OC(=O)C(O)(c2ccccc2)C2CCCC2)C1 (configuration not stated)
active: Potency [1] 26.8 µM
inactive: Potency [2] | Potency [18] | Potency [7] | Potency [8] | Potency [9] | Potency [10] | Potency [19] | Potency [11] | Potency [12] | Potency [13] | Potency [14] | Potency [15] | outcome [16]

CCCCCCCCCCCCCCCCCCOS(=O)(=O)O
inactive: Potency [1] | Potency [4] | Potency [7] | Potency [9] | Potency [10] | Potency [12] | Potency [13] | Potency [14] | Potency [15] | outcome [16]

CN(C)c1ccc(C(c2ccccc2)c2ccc(N(C)C)cc2)cc1
inactive: Potency [1] | Potency [2] | Potency [3] | Potency [5] | Potency [6] | Potency [7] | Potency [8] | Potency [9] | Potency [10] | Potency [12] | Potency [13] | Potency [14] | Potency [15] | outcome [16]

O=S(c1cc(Cl)cc(Cl)c1O)c1cc(Cl)cc(Cl)c1O
inactive: Potency [1] | Potency [3] | Potency [4] | Potency [18] | Potency [5] | Potency [8] | Potency [9] | Potency [10] | Potency [20] | Potency [19] | Potency [11] | Potency [12] | Potency [13] | Potency [15] | outcome [16]

CC(C)=CCC/C(C)=C/CC/C(C)=C/CO
inactive: Potency [1] | Potency [3] | Potency [4] | Potency [7] | Potency [8] | Potency [10] | Potency [12] | Potency [13] | Potency [14] | Potency [15] | outcome [16]

COc1cc(Cl)c(OC)cc1N
inactive: Potency [2] | Potency [3] | Potency [4] | Potency [7] | Potency [8] | Potency [9] | Potency [10] | Potency [12] | Potency [13] | Potency [14] | Potency [15] | outcome [16]

OCc1cc(C(O)CNCCCCCCOCCCCc2ccccc2)ccc1O (configuration not stated)
inactive: Potency [1] | Potency [3] | Potency [6] | Potency [7] | Potency [8] | Potency [19] | Potency [13] | outcome [16]
active: Potency [2] 23.9 µM | Potency [18] 19 µM | Potency [14] 3.76 µM | Potency [15] 4.73 µM

COc1ccc(C(=O)N2CCN(CC(=O)N3CCOCC3)CC2)cc1
inactive: Potency [2] | Potency [3] | Potency [4] | Potency [18] | Potency [7] | Potency [8] | Potency [9] | Potency [10] | Potency [11] | Potency [12] | Potency [13] | Potency [14] | Potency [15] | outcome [16]

O=C1CCCCCCCCCCCC(=O)OCCO1
inactive: Potency [1] | Potency [3] | Potency [4] | Potency [18] | Potency [5] | Potency [6] | Potency [7] | Potency [9] | Potency [10] | Potency [20] | Potency [19] | Potency [12] | Potency [13] | Potency [14] | Potency [15] | outcome [16]

Source: PubChem BioAssay (Tox21)
